GLA spleen mod = qHTS Assay for Inhibitors and Activators of Human alpha-Galactosidase From Spleen Homogenate. Alpha-galactosidase A (Homo sapiens), P06280. 240,000 compounds, 0.008% hits. human spleen homogenate, 4MU-alpha-Gal fluorescence, 40 min. AID 2107, 2009. Potency, µM (titrated, usually from 80 µM), without a hit: at the highest dose activity change, negative = inhibition, hits mostly inhibitors;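 note: potency is the fitted concentration of half-maximal effect; 0% = enzyme with vehicle and -100% = no enzyme basal signal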
Target sequence (P06280 32-429 limits assumed): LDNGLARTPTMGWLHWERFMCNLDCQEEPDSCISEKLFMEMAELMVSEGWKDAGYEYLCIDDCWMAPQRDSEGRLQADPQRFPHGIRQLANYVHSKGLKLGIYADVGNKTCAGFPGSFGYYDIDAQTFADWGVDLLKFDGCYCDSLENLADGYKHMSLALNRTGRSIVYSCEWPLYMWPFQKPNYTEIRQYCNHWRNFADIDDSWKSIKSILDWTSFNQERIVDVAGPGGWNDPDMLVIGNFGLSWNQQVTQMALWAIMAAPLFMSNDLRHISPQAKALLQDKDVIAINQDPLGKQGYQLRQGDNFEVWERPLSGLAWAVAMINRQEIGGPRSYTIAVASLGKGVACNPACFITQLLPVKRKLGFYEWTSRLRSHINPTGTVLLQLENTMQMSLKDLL
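Inhibition or activation of alpha-galactosidase in human spleen homogenate is scored by 4-MU fluorescence after 40 min at 37C, pH 5.0, with 1 mM substrate. AC50s come from concentration-response fitted to the Hill equation.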
12-hLO inh = qHTS Assay for Inhibitors of 12-hLO (12-human lipoxygenase) | Polyunsaturated fatty acid lipoxygenase ALOX12 (Homo sapiens), P18054 | purified 12-hLO, xylenol orange hydroperoxide absorbance | 150,000 compounds, 0.12% hits | Potency, µM (series often up to 57.1 µM), without a hit: at the highest dose activity change, negative = inhibition, actives largely listed as inhibitors; note: potency is the fitted concentration of half-maximal effect; nearly all actives have a fitted effect of over 55% in size
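Purified human 12hLO (150 nM final) was preincubated with compounds for 15 min at room temperature in 25 mM Hepes pH 7.0, 0.01% Triton X-100, then reacted with 40 uM arachidonic acid for 30 min. Hydroperoxide was detected with ferrous iron/xylenol orange.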
HPGD inh = qHTS Assay for Inhibitors of HPGD (15-Hydroxyprostaglandin Dehydrogenase). 15-hydroxyprostaglandin dehydrogenase [NAD(+)] (Homo sapiens), P15428. purified HPGD, NADH fluorescence kinetic, PGE2 substrate. Potency, µM, inactives show at the highest dose activity change, negative = inhibition, usual class: inhibitors. 150,000 compounds, 4.3% hits; active = well fitted inhibition curve with a large enough effect, not every such curve was filed as active; inconclusive = small, poorly fitted or top-dose-only effect, or another doubt; inactive = no such curve, though single readings can be large or run the other way; note: potency is the fitted concentration of half-maximal effect
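NADH formation kinetics: reaction with 30 uM PGE2 and 1 mM NAD+ (final), 20 nM enzyme, Tris-HCl pH 8 with Tween 20, after 15 min compound preincubation at room temperature. Fluorescence change, last versus first of five reads.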
ALDH1A1 block = qHTS Assay for Inhibitors of Aldehyde Dehydrogenase 1 (ALDH1A1). Purified ALDH1A1, NADH fluorescence, propionaldehyde substrate. Potency, µM (highest dose often 75.3 µM), without a hit: at the highest dose activity, negative = inhibition, hits mostly inhibitors. 220,000 compounds, 7.3% hits; active = well fitted inhibition curve with a large enough effect, not every such curve was filed as active; inconclusive = small, poorly fitted or top-dose-only effect, or another doubt; inactive = no such curve, though single readings can be large or run the other way;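 note: potency is the fitted concentration of half-maximal effect; plate controls were no enzyme wells and a reference inhibitor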
PNC inhibitor = High Content Assay for Compounds that inhibit the Assembly of the Perinucleolar Compartment; PC3M PTB-GFP, PNC prevalence imaging, 16 h; stronger effect = lower value; activity change (PNC), negative = inhibition, % at 10 µM; 140,000 compounds, 3.1% hits;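 active = readout at or below -70, meaning at least 70% loss of cells showing the perinucleolar compartment, a nuclear body marking cancer cells; inconclusive = readout between -30 and a set limit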;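 note: plate controls were DMSO wells for no effect and camptothecin positive control wells for full effect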
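Read-out is percentage of cells bearing a perinucleolar compartment, from automated 20x imaging of fixed, Hoechst-stained PC3M PTB-GFP cells. Cells were seeded 4 h, then exposed 16 h to compound (23 nl of library stock) in duplicate plates.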
GLA inh pH 4.5 = qHTS Assay for Inhibitors of Human alpha-Galactosidase at pH 4.5; Alpha-galactosidase A (Homo sapiens), P06280; purified enzyme, 4-MU-alpha-Gal fluorescence, pH 4.5; activity change, negative = inhibition, % at 105 µM; 230,000 tested, under 10 active; AID 1467, 2008;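 note: 0% = full activity with enzyme and -100% = basal without enzyme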
Numbers without * were called inactive; u = inconclusive; x = not tested or not shown; ! = not confirmed by another sample; [ ] = remark or other dose. The list is not random: actives were taken first. Their share in the collection is about 10%. Unless noted, calls come from the whole dose curve; as a rule, active = well fitted curve in the direction sought with a large enough effect; inconclusive = small, poorly fitted or top-dose-only effect, or another doubt; inactive = no such curve, though single readings can be large; an effect the other way counts as inactive or inconclusive. Unless noted, % is set by controls: 0 for no effect and ±100 for the full control effect.

SMILES	GLA spleen mod	12-hLO inh	HPGD inh	ALDH1A1 block	PNC inhibitor	GLA inh pH 4.5
N#Cc1c(NCc2ccccc2)ccnc1NCc1cccnc1	1.1%	0.6%	12.6µM*	3.6%	-106.1*	4.9
Cc1noc(C)c1-c1ccc2ncnc(NCc3cccc(F)c3)c2c1	3.0%	x	x	x	x	x
O=c1[nH]c2cc3c(cc2cc1CN(CCCO)Cc1nnnn1Cc1ccc(F)cc1)OCO3	10.4%	-7.6%	u	u	22.6	10.2
Cc1ccc2occ(/C=C/C(=O)c3ccccc3O)c(=O)c2c1	4.0%	7.2%	-16.7%	7.94µM*	73.6	3.6
CC1(C)CC(=O)C(=Cc2cn(CCC#N)nc2-c2ccc(F)cc2)C(=O)C1	-2.2%	-5.1%	20µM*	-1.2%	u	7.5
COc1ccc(CCNC(=O)CSc2nc3cc(Cl)ccc3o2)cc1OC	-10.1%	3.9%	-3.0%	6.2%	u	1.7
CCCCc1noc(-c2c(-c3ccccc3Cl)noc2C)n1	-0.6%	x	x	-8.1%	x	-1.4[21.1 µM]
COc1cc(C(CCN2CCCC2)c2c(OC)cc(OC)c3c2OC(=O)CC3c2ccc(N(C)C)cc2)cc(OC)c1OC (stereo not given)	5.1%	x	x	x	x	x
Cc1ccc(N2C(=O)C3C4C=CC(CNC(=S)N5CCN(c6ccccc6)CC5)(O4)C3C2=O)cc1 (stereo not given)	-6.2%	x	x	0.631µM*	x	0.8
COc1ccccc1C(=O)O/N=C(\N)c1ccccc1Cl	-13.6%	-0.2%	28.2µM*	-3.5%	-2.1	-5.9
CC(=O)NC(=S)Nc1ccc(NC(=O)COc2ccc(C(C)C)cc2)cc1	-1.4%	-1.5%	-5.5%	u	5.8	11.3
O=C(N/N=C\C=C\c1ccco1)C1COc2ccccc2O1 (stereo not given)	-0.6%	x	x	x	x	-9.9
O=C(N[C@H](CO)[C@H](O)c1ccc([N+](=O)[O-])cc1)C(Cl)Cl	-10.1%	-1.3%	-10.8%	14.1µM*!	x	0.4
CC(C)CC1CC(=O)OC1(C)C(=O)CSc1nc2ccccc2s1 (stereo not given)	2.6%	-1.9%	-17.1%	8.91µM*	10.1	9.7
N#CCCn1c(=S)[nH]c2ccccc21	8.0%	-5.0%	14.1µM*	u	u	-6.7
COc1ccc(Nc2nc(C)cc(C)c2C(N)=O)cc1	-1.4%	1.7%	-3.4%	3.4%	17.4	2.2
O=C1NN(c2cccc(Br)c2)C(=O)/C1=C/c1ccc(-c2cc([N+](=O)[O-])ccc2O)o1	2.0%	x	x	x	x	-1.8
CN(C)c1ccc(C2C=C(c3ccc(Cl)cc3OC(F)F)Nc3ncnn32)cc1 (stereo not given)	0.2%	-10.5%	-9.5%	20µM*	35.2	3.2
C=CCn1c(SCC(N)=O)nc2scc(-c3ccc(C)o3)c2c1=O	-4.9%	x	x	10µM*	x	6.2
CSc1ncccc1C(=O)OCC(=O)NCc1ccc2c(c1)OCO2	1.2%	x	x	7.7%	x	2.7
CCc1cccc(CC)c1NC(=O)c1cccc(NC(=O)c2ccccc2)c1	1.2%	1.2%	-0.6%	5.0%	28.1	0.5
CC#CCC1(C(=O)OC)C(=O)NC[C@H]1c1ccccc1 (stereo not given in full)	3.5%	4.5%	-4.0%	-4.1%	x	-0.3
C1CCC(c2nn3c(-c4n[nH]c5c4CCC5)nnc3s2)CC1	0.7%	-15.1%	x	u	u	0.1
CCN(CC)CCCN1C(=O)C(=O)/C(=C(/O)c2ccc3c(c2)OCCO3)C1c1ccc(C)o1 (stereo not given)	3.1%	-13.4%	-14.7%	25.1µM*	-19.3	0.6
